The source of these data is PubChem BioAssay (Tox21).

SMILES strings stand for the structures. Values joined by “and” are separate entries in the source; they are usually repeats but may differ in a detail not shown here. Identical values can stand only once. The source holds several records for some structures; these can differ, active in one and inactive in another. Active and inactive are the calls of the source. Unless noted, calls come from the whole dose curve; as a rule, active = well fitted curve in the direction sought with a large enough effect in the repeat runs; inconclusive = weak or mixed curves; inactive = no such curve, though single readings can be large; an effect the other way counts as inactive or inconclusive.

Assay [1] is described as follows: qHTS assay to identify small molecule antagonists of the thyroid receptor (TR) signaling pathway - cell viability counter screen (AID 743064). Note: nearly all actives have a fitted effect of over 50% in size. Note: potency is the fitted concentration of half-maximal effect. The procedure, abridged: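 GH3.TRE-Luc cells, 4 h pre-plating; cpd + T3 1 nM final; 37 °C 23.5 h; CellTiter-Fluor 30 min; fluorescence read.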
Assay [2] can be described thus: qHTS assay to identify small molecule antagonists of the thyroid receptor (TR) signaling pathway (AID 743065). Note: nearly all actives have a fitted effect of over 55% in size. Note: potency is the fitted concentration of half-maximal effect. A digest of the protocol:
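Antagonism measured as loss of luciferase signal in GH3 cells stably carrying a TRE-luciferase reporter, co-treated with compound and T3 (1 nM final) for 23.5 h at 37 C. Viability was read in the same well by CellTiter-Fluor.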
For orientation: In qHTS, concentration-response curves come from the screen itself.

For assay [3], the system named is thyroid hormone receptor (rat, GH3 cells). In words: qHTS assay to identify small molecule agonists of the thyroid receptor (TR) signaling pathway (AID 743066; calls by dose curve; note: potency is the fitted concentration of half-maximal effect).
The target in assay [4] is Estrogen receptor (Homo sapiens) (UniProt P03372). The assay is described as follows: qHTS assay to identify small molecule antagonists of the estrogen receptor alpha (ER-alpha) signaling pathway (AID 743069; active = well fitted curve in the direction sought with a large enough effect in the signal ratio in the repeat runs, not every such curve was filed as active; inconclusive = weak or mixed curves, or effect the other way; inactive = no such curve, though single readings can be large or run the other way; the % refers to the signal ratio; note: potency is the fitted concentration of half-maximal effect). A digest of the protocol:
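ER-alpha-UAS-bla GripTite HEK293 line; 2% charcoal-stripped FBS overnight; plated, 4 hr 37C/5% CO2; cpd in DMSO + 17beta-estradiol, 18 hr 37C; LiveBLAzer B/G FRET substrate 2 hr RT; fluorescence intensity.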

The nature of assay [5]: qHTS assay to identify small molecule antagonists of the estrogen receptor alpha (ER-alpha) signaling pathway - cell viability counter screen (AID 743074; calls by dose curve;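 note: HEK293 cells carrying ER-alpha-UAS-bla reporter stimulated with 17beta-estradiol; nearly all actives have a fitted effect of over 45% in size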).
In assay [6] the target is Estrogen receptor (Homo sapiens) (UniProt P03372). The assay is described as follows: qHTS assay to identify small molecule agonists of the estrogen receptor alpha (ER-alpha) signaling pathway (AID 743075; calls by dose curve;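 note: HEK293 GripTite cells with ER-alpha and UAS-driven beta-lactamase reporter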; note: potency is the fitted concentration of half-maximal effect).
For assay [7] the target is unchanged. In words: qHTS assay to identify small molecule agonists of the estrogen receptor alpha (ER-alpha) signaling pathway using the BG1 cell line (AID 743079). Note: nearly all actives have a fitted effect of over 20% in size. To be noted: BG1Luc4E2 cells, ERE-luciferase agonist, 22 h; activation: at 70.3 µM (top of the series).
Assay [8] in a line: qHTS assay to identify small molecule antagonists of the estrogen receptor alpha (ER-alpha) signaling pathway using the BG1 cell line (AID 743080; calls by dose curve;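 note: BG1 cells stimulated with 17beta-estradiol alongside compound; nearly all actives have a fitted effect of over 25% in size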). The procedure, abridged:
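Luciferase inhibition measured with ONE-Glo after 30 min at RT in BG1Luc4E2 cells given test compounds and 17beta-estradiol for 21.5 h at 37 C; CellTiter-Fluor viability read in the same wells beforehand.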

Assay [9] is described as follows: qHTS assay to identify small molecule antagonists of the estrogen receptor alpha (ER-alpha) signaling pathway using the BG1 cell line - cell viability counter screen (AID 743081).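 Note: compound given together with 17beta-estradiol as the ER stimulus; nearly all actives have a fitted effect of over 45% in size.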
The next assay has as its target Aromatase (Homo sapiens) (UniProt P11511). The assay is described as follows: qHTS assay to identify aromatase inhibitors (AID 743083). Note: nearly all actives have a fitted effect of over 55% in size. Note: potency is the fitted concentration of half-maximal effect.
A short description of assay [10]: qHTS assay to identify aromatase inhibitors - cell viability counter screen (AID 743084).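 Note: cells stimulated with testosterone during compound exposure; nearly all actives have a fitted effect of over 55% in size.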 Note: potency is the fitted concentration of half-maximal effect.
Assay [11] addresses Aryl hydrocarbon receptor (Homo sapiens) (UniProt P35869). The assay is described as follows: qHTS assay to identify small molecule that activate the aryl hydrocarbon receptor (AhR) signaling pathway (AID 743085).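 Note: HG2L7.5c1 human HepG2 liver cells with stably integrated DRE-driven firefly reporter; nearly all actives have a fitted effect of over 15% in size.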 A digest of the protocol: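 Luminescence read-out: ONE-Glo reagent, 30 min at room temperature, in HG2L7.5c1 HepG2 reporter cells treated 24 h at 37C. Viability was measured beforehand by CellTiter-Fluor fluorescence after 30 min at 37C.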

Assay [12] is described as follows: qHTS assay to identify small molecule that activate the aryl hydrocarbon receptor (AhR) signaling pathway - cell viability counter screen (AID 743086). Note: nearly all actives have a fitted effect of over 45% in size. The procedure, abridged: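 Cytotoxicity counter screen: CellTiter-Fluor signal (30 min, 37 C) in 4000 HepG2 cells/well carrying the DRE-luciferase reporter, following 24 h compound exposure at 37 C.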
The target of assay [13] is Peroxisome proliferator-activated receptor gamma (Homo sapiens) (UniProt P37231). In words: qHTS assay to identify small molecule agonists of the peroxisome proliferator-activated receptor gamma (PPARg) signaling pathway (AID 743094; active = well fitted activation curve with a large enough effect in the signal ratio in the repeat runs, not every such curve was filed as active; inconclusive = weak or mixed curves, or effect the other way; inactive = no such curve, though single readings can be large or run the other way; the % refers to the signal ratio). The procedure, abridged:
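Compounds dissolved in DMSO were added to PPARg UAS-bla HEK293H cells for 17 h at 37C, and reporter expression was quantified by fluorescence intensity after 1 h with LiveBLAzer B/G FRET substrate.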

The nature of assay [14]: qHTS assay to identify small molecule antagonists of the peroxisome proliferator-activated receptor gamma (PPARg) signaling pathway - cell viability counter screen (AID 743194). Note: nearly all actives have a fitted effect of over 55% in size. Note: potency is the fitted concentration of half-maximal effect. Particulars: Potency: co-treated with 50 nM rosiglitazone unless noted. A digest of the protocol:
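Viability was measured as CellTiter-Glo luminescence in GeneBLAzer PPARg UAS-bla HEK293H cells. These cells had been exposed 17 h at 37 C to compounds together with rosiglitazone at 50 nM final, with the beta-lactamase readout taken in the same wells.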

Assay [15] in a line: qHTS assay for small molecule agonists of the antioxidant response element (ARE) signaling pathway - cell viability counter screen (AID 743203; calls by dose curve; note: nearly all actives have a fitted effect of over 55% in size; note: potency is the fitted concentration of half-maximal effect). A digest of the protocol: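 Following 16 hrs of compound treatment at 37C, HepG2 cells with an ARE-controlled beta-lactamase gene were lysed with CellTiter-Glo. Luminescence was read after 30 min at room temperature.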
Assay [16] can be described thus: qHTS assay for small molecule activators of the heat shock response signaling pathway (AID 743210; active = well fitted activation curve with a large enough effect in the signal ratio in the repeat runs, with a control signal flat, not every such curve was filed as active; inconclusive = weak or mixed curves; the % refers to the signal ratio;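 note: HeLa cells with beta-lactamase reporter driven by heat shock elements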). A digest of the protocol: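 HeLa HSE-bla cells, overnight plating; cpd in DMSO 5 h, 37 C; LiveBLAzer B/G FRET substrate 2.5 h RT; fluorescence intensity read.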
Assay [17] is described as follows: qHTS assay for small molecule activators of the heat shock response signaling pathway - cell viability counter screen (AID 743209). Note: nearly all actives have a fitted effect of over 50% in size. A digest of the protocol:
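Readout: CellTiter-Glo luminescence, 30 min at room temperature. System: HSE-bla HeLa cells, 1500/well, plated overnight. Treatment: compounds in DMSO, 5 h at 37 C.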

Assay [18] deals with Peroxisome proliferator-activated receptor gamma (Homo sapiens) (UniProt P37231). In words: qHTS assay to identify small molecule antagonists of the peroxisome proliferator-activated receptor gamma (PPARg) signaling pathway (AID 743191; calls by dose curve; note: nearly all actives have a fitted effect of over 30% in size). The procedure, abridged:
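Beta-lactamase reporter under UAS control in HEK293H PPARg-bla cells; compound treatment 17 h at 37C. Read-out: fluorescence intensity after 1 h room-temperature incubation with LiveBLAzer B/G FRET substrate.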

A short description of assay [19]: qHTS assay for small molecule agonists of the antioxidant response element (ARE) signaling pathway (AID 743202; active = well fitted activation curve with a large enough effect in the signal ratio in the repeat runs, not every such curve was filed as active; inconclusive = weak or mixed curves, or effect the other way; inactive = no such curve, though single readings can be large or run the other way; the % refers to the signal ratio). A digest of the protocol: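 Quantitative high-throughput format in HepG2 cells bearing an integrated ARE-beta-lactamase reporter. Compound exposure lasted 16 h at 37 C, and fluorescence was read 2 h after adding LiveBLAzer B/G substrate at room temperature.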

Estrogen receptor (Homo sapiens), sequence (P03372 whole entry, looked up): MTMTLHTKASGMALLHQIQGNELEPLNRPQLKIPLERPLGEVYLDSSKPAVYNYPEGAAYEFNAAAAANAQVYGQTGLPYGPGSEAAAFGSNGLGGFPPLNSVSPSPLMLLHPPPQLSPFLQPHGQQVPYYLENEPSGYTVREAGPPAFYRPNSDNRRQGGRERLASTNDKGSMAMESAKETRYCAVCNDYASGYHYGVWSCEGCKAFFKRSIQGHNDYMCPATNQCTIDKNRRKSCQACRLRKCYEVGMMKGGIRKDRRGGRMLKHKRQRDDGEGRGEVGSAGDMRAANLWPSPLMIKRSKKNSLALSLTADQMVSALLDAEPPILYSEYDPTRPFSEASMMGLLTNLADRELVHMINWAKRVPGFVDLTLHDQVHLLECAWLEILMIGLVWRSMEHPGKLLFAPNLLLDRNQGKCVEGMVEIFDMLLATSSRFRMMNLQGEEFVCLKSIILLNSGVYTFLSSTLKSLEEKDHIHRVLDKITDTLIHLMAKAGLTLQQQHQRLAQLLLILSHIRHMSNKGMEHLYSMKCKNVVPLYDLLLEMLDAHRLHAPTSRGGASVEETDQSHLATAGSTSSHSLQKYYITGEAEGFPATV
Aromatase (Homo sapiens), sequence (P11511 whole entry, looked up): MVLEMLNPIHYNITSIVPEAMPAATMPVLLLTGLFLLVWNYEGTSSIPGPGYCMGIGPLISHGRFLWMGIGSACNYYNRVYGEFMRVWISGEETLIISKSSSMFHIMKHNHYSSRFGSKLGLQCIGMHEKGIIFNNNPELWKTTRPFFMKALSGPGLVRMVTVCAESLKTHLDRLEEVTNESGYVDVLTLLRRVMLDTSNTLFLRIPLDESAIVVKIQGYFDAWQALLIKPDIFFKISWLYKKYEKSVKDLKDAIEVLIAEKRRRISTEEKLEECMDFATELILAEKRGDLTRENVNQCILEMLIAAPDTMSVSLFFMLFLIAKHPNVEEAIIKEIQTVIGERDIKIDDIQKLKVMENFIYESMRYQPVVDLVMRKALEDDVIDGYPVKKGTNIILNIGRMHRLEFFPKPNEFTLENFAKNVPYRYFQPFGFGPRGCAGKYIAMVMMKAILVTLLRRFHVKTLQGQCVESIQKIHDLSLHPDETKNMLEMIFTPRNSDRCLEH
Peroxisome proliferator-activated receptor gamma (Homo sapiens), sequence (P37231 whole entry, looked up): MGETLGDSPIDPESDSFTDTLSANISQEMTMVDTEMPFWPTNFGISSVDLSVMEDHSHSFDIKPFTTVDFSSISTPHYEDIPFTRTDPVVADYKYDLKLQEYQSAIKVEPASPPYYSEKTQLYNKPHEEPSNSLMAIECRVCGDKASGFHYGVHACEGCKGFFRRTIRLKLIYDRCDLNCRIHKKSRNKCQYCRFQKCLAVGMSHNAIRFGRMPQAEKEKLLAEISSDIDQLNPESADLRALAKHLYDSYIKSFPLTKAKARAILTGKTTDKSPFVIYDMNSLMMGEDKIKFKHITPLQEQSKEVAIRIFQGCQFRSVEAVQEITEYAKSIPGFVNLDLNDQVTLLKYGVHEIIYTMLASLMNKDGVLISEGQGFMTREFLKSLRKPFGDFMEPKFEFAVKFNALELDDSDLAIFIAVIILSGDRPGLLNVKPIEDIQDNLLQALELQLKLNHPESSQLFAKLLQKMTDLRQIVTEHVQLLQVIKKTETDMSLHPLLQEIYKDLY
Aryl hydrocarbon receptor (Homo sapiens), sequence (P35869 whole entry, looked up): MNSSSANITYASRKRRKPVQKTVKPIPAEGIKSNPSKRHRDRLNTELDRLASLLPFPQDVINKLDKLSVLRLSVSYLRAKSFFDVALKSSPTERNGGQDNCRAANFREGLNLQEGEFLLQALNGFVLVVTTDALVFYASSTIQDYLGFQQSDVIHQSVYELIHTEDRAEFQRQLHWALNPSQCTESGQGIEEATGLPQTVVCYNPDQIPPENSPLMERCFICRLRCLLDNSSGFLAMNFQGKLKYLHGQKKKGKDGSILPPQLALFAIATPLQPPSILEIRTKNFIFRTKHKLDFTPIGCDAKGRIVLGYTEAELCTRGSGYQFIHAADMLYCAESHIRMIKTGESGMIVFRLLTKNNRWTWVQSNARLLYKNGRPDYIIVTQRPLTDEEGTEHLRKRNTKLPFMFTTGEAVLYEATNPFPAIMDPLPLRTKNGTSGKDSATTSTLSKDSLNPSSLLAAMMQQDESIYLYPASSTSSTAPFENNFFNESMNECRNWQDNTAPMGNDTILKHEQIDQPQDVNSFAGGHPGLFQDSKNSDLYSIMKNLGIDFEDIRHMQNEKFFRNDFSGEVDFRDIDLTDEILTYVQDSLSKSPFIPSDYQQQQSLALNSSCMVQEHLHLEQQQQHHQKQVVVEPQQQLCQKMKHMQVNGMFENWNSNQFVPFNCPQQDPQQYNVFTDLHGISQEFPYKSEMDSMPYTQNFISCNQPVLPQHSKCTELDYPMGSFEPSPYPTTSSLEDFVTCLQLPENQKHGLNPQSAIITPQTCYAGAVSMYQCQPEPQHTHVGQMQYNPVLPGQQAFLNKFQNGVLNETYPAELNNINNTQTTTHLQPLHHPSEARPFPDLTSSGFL

`CNC(=O)CSP(=O)(OC)OC`: the Potency entry in assay [1], in [2], in assay [3], in assay [4], in assay [5] and in [6] was “inactive” throughout. Besides, the Potency result (in assay [7]; in [8]; in assay [9]; in the assay with Aromatase (Homo sapiens); in assay [10]; in assay [11]) was “inactive” throughout. Besides, the Potency result in assay [12], in [13], in [14], in [15] and in assay [16] was “inactive” in each case.
On to `O=C1C(Cl)=C(Cl)C(=O)C(Cl)=C1Cl`, for which the Potency was 15.3 µM (active) and 13.7 µM (active) in [1]; 9.65 µM (active) and 5.45 µM (active) in assay [2]; 54.9 µM [inconclusive] (active) in assay [4]; 43.7 µM [activator] (active) in assay [6]; 9.65 µM (active) and 9.69 µM (active) with Aromatase (Homo sapiens); 10.8 µM (active) and 13.7 µM (active) in assay [10]. Besides, the Potency in assay [14] is 6.92 µM (active); in assay [15] it was “inactive and 13.7 µM (active)”. In addition, the Potency result in assay [3], in assay [5], in assay [7], in [8], in assay [9] and in assay [12] was “inactive” in each case. In addition, the Potency entry in assay [17] was “inactive”.
Take `Cc1cnc2c(C(=O)O)c(Cl)ccc2c1`: the Potency entry in [1], in assay [2], in [3], in assay [4], in [5] and in [6] was “inactive” each time. For the same compound, the Potency result (in assay [7]; in [8]; in assay [9]; with Aromatase (Homo sapiens); in assay [10]; in assay [11]) was “inactive” each time. Besides, the Potency result in assay [12], in assay [13], in [18], in [14], in assay [19] and in [15] was “inactive” throughout.
Consider `CC(C)NCC(O)c1ccccc1Cl` (stereo unspecified), for which the Potency entry in assay [1], in [2], in assay [3], in [4], in assay [5] and in assay [6] was “inactive” each time. Besides, the Potency entry (in assay [7]; in assay [8]; in [9]; with Aromatase (Homo sapiens); in assay [10]; in [11]) was “inactive” throughout. Further, the Potency result in [12], in assay [13], in assay [18], in [19], in [15] and in [17] was “inactive” each time. For the same compound, in [16], the Potency result was “inactive”.
For the compound `CC(C)c1c(CN(C)C(C)Cc2ccccc2)n(C)n(-c2ccccc2)c1=O` (stereo unspecified), the Potency entry in assay [1], in [3], in [4], in [5], in [6] and in assay [7] was “inactive” each time. Besides, the Potency entry (in assay [8]; in assay [9]; with Aromatase (Homo sapiens); in [10]; in assay [11]; in [12]) was “inactive” in each case. Further, the Potency result in assay [13], in [15], in assay [17] and in assay [16] was “inactive” throughout. The Potency in assay [2] was 11.4 µM (active).
Regarding `CC(Cc1ccc(OCC(=O)O)cc1)NCC(O)c1csc(C(F)(F)F)n1` (stereo unspecified), the Potency result in [1], in assay [2], in assay [4], in assay [5], in [6] and in assay [7] was “inactive” throughout. The Potency entry (in assay [8]; in [9]; with Aromatase (Homo sapiens); in [11]; in assay [12]; in assay [13]) was “inactive” in each case. Also, the Potency result in [18], in [14], in assay [19], in assay [17] and in assay [16] was “inactive” throughout. Further, in [3], the Potency was 77 µM (active).
With `COc1c2c(cc3c1OCO3)CCN(C)C2`, the Potency entry in assay [1], in assay [2], in assay [3], in assay [4], in assay [5] and in assay [6] was “inactive” each time. The Potency entry (in assay [7]; in assay [8]; with Aromatase (Homo sapiens); in assay [10]; in assay [11]; in [12]) was “inactive” throughout. Further, the Potency result in assay [13], in assay [14], in [19], in [17] and in assay [16] was “inactive” throughout.
